Measured values as given in PubChem BioAssay (NCATS).
Calls of active or inactive are those of the source. Calls come from the whole dose curve.

settings: Ebola virus entry assay, ratio channel readout

Structure (SMILES)	outcome
CN1CCN(C(c2ccccc2)c2ccc(Cl)cc2)CC1 (configuration not stated)	inactive
CN[C@@H]1[C@H](O[C@H]2[C@H](O[C@H]3[C@H](O)[C@@H](O)[C@H](N=C(N)N)[C@@H](O)[C@@H]3N=C(N)N)O[C@@H](C)[C@]2(O)C=O)O[C@@H](CO)[C@H](O)[C@H]1O	inactive
O=C(N[C@H](CO)[C@H](O)c1ccc([N+](=O)[O-])cc1)C(Cl)Cl	inactive
CC(C)CN(C[C@@H](OP(=O)(O)O)[C@H](Cc1ccccc1)NC(=O)O[C@H]1CCOC1)S(=O)(=O)c1ccc(N)cc1	inactive
CN(C)CCOc1ccc(/C(=C(/CCCl)c2ccccc2)c2ccccc2)cc1	inactive
CC(C)(C)NC(=O)[C@@H]1C[C@@H]2CCCC[C@@H]2CN1C[C@@H](O)[C@H](Cc1ccccc1)NC(=O)[C@H](CC(N)=O)NC(=O)c1ccc2ccccc2n1	inactive
COc1cccc2c1C(=O)c1c(O)c3c(c(O)c1C2=O)C[C@@](O)(C(=O)CO)C[C@@H]3O[C@H]1C[C@H](N)[C@@H](O)[C@H](C)O1	inactive
